Measured values taken from the antibiotic and cytotoxicity screens of Wong et al. (2023).
Hit rate of the full screen: of about 39,000 compounds, about 3,300 (8.5%) were called active. The full list was thinned out, with actives kept by preference.

system: HepG2; test: cytotoxicity call (relative viability < 0.9); details: 10 µM

SMILES	cytotoxicity call
COc1ccc(NC(=O)N(C)C[C@H]2Oc3c(NC(=O)c4ccc(-c5nccs5)cc4)cccc3C(=O)N([C@H](C)CO)C[C@H]2C)cc1	inactive
C[C@@H]1CCCCO[C@H](CN(C)Cc2ccc(C(=O)O)cc2)[C@H](C)CN([C@H](C)CO)C(=O)c2cc(NS(=O)(=O)c3ccc(F)cc3)ccc2O1	inactive
Cc1ccc[nH]c1=O	inactive
COc1ccc(C#Cc2ccc3c(c2)[C@]2(C(=O)N3)[C@H](c3ccc(O)cc3)N3[C@H](c4ccccc4)[C@H](c4ccccc4)OC(=O)[C@H]3[C@@H]2C(=O)N2CCN(c3ncccn3)CC2)cc1	inactive
COc1ccc(COCC23Oc4ccccc4[C@H]([C@H]2COC(=O)c2ccccc2)n2c(c4ccccc4c(-c4ccccc4)c2=O)N3C)cc1	active
C[C@@H]1CN([C@H](C)CO)C(=O)c2cccc(NC(=O)Nc3ccc(C(F)(F)F)cc3)c2O[C@@H]1CN(C)C(=O)Nc1cccc2ccccc12	inactive
CC(C)NC(=O)Nc1ccc2c(c1)CC(=O)N([C@@H](C)CO)C[C@@H](C)[C@H](CN(C)Cc1ccc(Oc3ccccc3)cc1)O2	inactive
Cc1noc(C)c1NC(=O)Nc1ccc2c(c1)C(=O)N([C@H](C)CO)C[C@@H](C)[C@@H](CN(C)C(=O)Nc1ccccc1)OCCCC[C@@H](C)O2	inactive
CC(C)NC(=O)Nc1ccc2c(c1)C(=O)N([C@@H](C)CO)C[C@H](C)[C@@H](CN(C)C(=O)Nc1ccc(F)cc1)OCCCC[C@H](C)O2	inactive
C[C@H](CO)N1C[C@H](C)[C@H](CN(C)C(=O)Nc2ccc3c(c2)OCO3)Oc2ccc(NC(=O)Nc3cccc4ccccc34)cc2C1=O	inactive
C[C@@H]1CCCCO[C@H](CN(C)C(=O)NC2CCCCC2)[C@H](C)CN([C@H](C)CO)C(=O)c2cc(NS(=O)(=O)c3ccc(F)cc3)ccc2O1	active
Cl.OC(CCN1CCCC1)(c1ccccc1)C1CCCCC1 (stereo not drawn)	active
C[C@@H]1CN([C@H](C)CO)C(=O)c2cc(NS(=O)(=O)c3ccc(Cl)cc3)ccc2O[C@@H]1CN(C)Cc1ccc(Cl)c(Cl)c1	active
COc1ccc(NC(=O)N(C)C[C@H]2OCCCC[C@@H](C)Oc3ccc(NS(=O)(=O)c4c(C)noc4C)cc3C(=O)N([C@@H](C)CO)C[C@H]2C)cc1	inactive
C[C@@H]1CN([C@@H](C)CO)C(=O)Cc2cc(NS(=O)(=O)c3ccccc3)ccc2O[C@H]1CN(C)S(=O)(=O)c1cn(C)cn1	inactive
O=C(C[C@H]1C[C@@H]2c3cc(NC(=O)c4ccc5c(c4)OCO5)ccc3O[C@@H]2[C@@H](CO)O1)NCCN1CCCCC1	inactive
COc1ccccc1S(=O)(=O)N(C)C[C@@H]1OCc2cn(nn2)CCCC(=O)N([C@H](C)CO)C[C@H]1C	inactive
O=C(C[C@H]1CC[C@@H]2[C@H](COC[C@@H](O)CN2C(=O)c2ccccc2F)O1)N1CCN(c2ccccc2)CC1	inactive
C[C@@H]1CCCCO[C@H](CN(C)C(=O)Nc2ccccc2)[C@@H](C)CN([C@@H](C)CO)C(=O)c2cc(NC(=O)c3ccccc3)ccc2O1	inactive
Cc1noc(C)c1S(=O)(=O)Nc1ccc2c(c1)C(=O)N([C@@H](C)CO)C[C@@H](C)[C@@H](CN(C)C)OCCCC[C@H](C)O2	inactive
C[C@@H]1CN([C@H](C)CO)C(=O)c2cc(C3=CCCC3)cnc2O[C@@H]1CN(C)S(=O)(=O)c1cn(C)cn1	inactive
C[C@@H]1CN([C@@H](C)CO)C(=O)Cc2cc(NS(=O)(=O)c3ccc(F)cc3)ccc2O[C@H]1CN(C)Cc1ccc(-c2ccccc2)cc1	inactive

SMILES	cytotoxicity call
COc1ccc(S(=O)(=O)N(C)C[C@H]2OCCCC[C@H](C)Oc3ccc(NS(C)(=O)=O)cc3C(=O)N([C@H](C)CO)C[C@@H]2C)cc1	inactive
CC(C)(C)c1ccc(C(=O)CCCN2CCC(OC(c3ccccc3)c3ccccc3)CC2)cc1	active
COc1ccc(-c2cnc3c(c2)C(=O)N([C@@H](C)CO)C[C@@H](C)[C@H](CN(C)C(=O)Cc2ccncc2)O3)cc1	inactive
C[C@@H]1CN([C@@H](C)CO)C(=O)c2cccc(NS(=O)(=O)c3ccccc3)c2O[C@@H]1CN(C)Cc1ccc(-c2ccccc2)cc1	inactive
Cc1noc(C)c1NC(=O)Nc1ccc2c(c1)C(=O)N([C@H](C)CO)C[C@H](C)[C@@H](CN(C)C(=O)Nc1cccc3ccccc13)OCCCC[C@H](C)O2	inactive
Cc1ccc(S(=O)(=O)Nc2cccc3c2O[C@@H](CN(C)S(=O)(=O)c2ccc(F)cc2)[C@@H](C)CN([C@@H](C)CO)C3=O)cc1	inactive
C[C@H](CO)N1C[C@H](C)[C@H](CN(C)Cc2ccc(Cl)c(Cl)c2)Oc2ccc(NC(=O)C3CCCCC3)cc2CC1=O	inactive
C[C@H](CO)N1C[C@H](C)[C@@H](CN(C)Cc2ccc(-c3ccccc3)cc2)Oc2c(NC(=O)C3CC3)cccc2C1=O	inactive
C[C@H]1CN([C@@H](C)CO)C(=O)Cc2cc(NC(=O)Nc3cccc(C(F)(F)F)c3)ccc2O[C@H]1CN(C)S(=O)(=O)c1ccc(Oc2ccccc2)cc1	active
C[C@@H]1CN([C@H](C)CO)C(=O)Cc2cc(NS(C)(=O)=O)ccc2O[C@@H]1CN(C)S(C)(=O)=O	inactive
NC(=O)NCC#Cc1ccc2c(c1)[C@]1(C(=O)N2)[C@H](C(=O)N2CCN(c3ncccn3)CC2)[C@H]2C(=O)O[C@H](c3ccccc3)[C@H](c3ccccc3)N2[C@@H]1c1ccccc1OCCO	inactive
Cc1noc(C)c1S(=O)(=O)N(C)C[C@H]1OCCCC[C@@H](C)Oc2ccc(N(C)C)cc2C(=O)N([C@H](C)CO)C[C@@H]1C	inactive
Cc1ccc(S(=O)(=O)N2C[C@@H](O)COC[C@@H]3O[C@@H](CC(=O)NCc4ccc(Cl)c(Cl)c4)CC[C@H]32)cc1	active
C[C@@H]1CN([C@@H](C)CO)C(=O)c2cccc(NC(=O)Nc3ccc(C(F)(F)F)cc3)c2O[C@@H]1CN(C)C(=O)Nc1ccc(C(F)(F)F)cc1	active
C[C@H](CO)N1C[C@H](C)[C@@H](CN(C)Cc2ccc(Oc3ccccc3)cc2)Oc2ncc(-c3ccncc3)cc2C1=O	inactive
C=CCC[C@H](Cc1ccc(F)cc1)C(=O)OC[C@H](Cc1c[nH]c2ccccc12)NC(=O)[C@@H](CC=C)CC(=O)N(CCO)Cc1ccccc1	active
C[C@@H]1CN([C@@H](C)CO)C(=O)c2cccc(N(C)C)c2O[C@@H]1CN(C)S(=O)(=O)c1ccc(Cl)cc1	inactive
C[C@@H]1CN([C@@H](C)CO)C(=O)c2cc(NC(=O)C3CCCCC3)ccc2O[C@@H](C)CCCCO[C@H]1CN(C)C(=O)C1CCCCC1	inactive
C[C@H](CO)N1C[C@H](C)[C@H](CN(C)C(=O)Nc2ccccc2)Oc2ccc(NC(=O)C3CC3)cc2CC1=O	inactive
Cc1cc(C)c(-c2ccc(NC(=O)[C@H](Cc3ccc(C(=O)NCCS(=O)(=O)O)cc3)c3ccc(-c4ccc(C(C)(C)C)cc4)cc3)cc2)c(C)c1	active
CCOC(=O)C1=C(COCCN)NC(C)=C(C(=O)OC)C1c1ccccc1Cl.O=S(=O)(O)c1ccccc1 (stereo not drawn)	active
Cc1cncc2cccc(S(=O)(=O)N[C@H]3CN[C@H](COC(=O)NCCOCCOCCN)C3)c12	inactive

SMILES	cytotoxicity call
COc1ccc(S(=O)(=O)N(C)C[C@H]2OCCCC[C@H](C)Oc3ccc(NC(=O)Nc4c(C)noc4C)cc3C(=O)N([C@H](C)CO)C[C@@H]2C)cc1	inactive
C[C@H]1CN([C@@H](C)CO)C(=O)c2cc(NC(=O)Nc3ccc(C(F)(F)F)cc3)ccc2O[C@H]1CN(C)S(C)(=O)=O	inactive
COc1ccc(S(=O)(=O)Nc2ccc3c(c2)C(=O)N([C@H](C)CO)C[C@H](C)[C@H](CN(C)S(=O)(=O)c2ccc(F)cc2)O3)cc1	inactive
CNS(=O)(=O)c1cc(OC)ccc1OC	inactive
Cc1cc2nc3ccc(N(C)C)cc3[s+]c2cc1N.[Cl-]	active
C[C@@H]1CN([C@H](C)CO)C(=O)c2cccc(NC(=O)c3cnccn3)c2O[C@H]1CN(C)Cc1ccccc1	active
Cc1noc(C)c1NC(=O)Nc1ccc2c(c1)C(=O)N([C@@H](C)CO)C[C@H](C)[C@@H](CN(C)Cc1ccc(Cl)c(Cl)c1)O2	inactive
C[C@@H]1CN([C@H](C)CO)C(=O)c2cc(NS(=O)(=O)c3ccccc3)ccc2O[C@@H](C)CCCCO[C@H]1CN(C)C(=O)Nc1ccc(C(F)(F)F)cc1	inactive
C[C@H](CO)N1C[C@H](C)[C@H](CN(C)Cc2ccc(Oc3ccccc3)cc2)Oc2c(NC(=O)Nc3ccc(F)cc3)cccc2C1=O	inactive
COc1ccccc1-c1cnc2c(c1)C(=O)N([C@H](C)CO)C[C@@H](C)[C@@H](CN(C)C(=O)c1ccncc1)O2	inactive
COCC#Cc1cnc2c(c1)C(=O)N([C@@H](C)CO)C[C@H](C)[C@H](CN(C)C(C)=O)O2	inactive
Cc1ccc(S(=O)(=O)Nc2ccc3c(c2)C(=O)N([C@@H](C)CO)C[C@@H](C)[C@H](CN(C)S(=O)(=O)c2ccc(F)cc2)O3)cc1	inactive
C[C@H](CO)N1C[C@H](C)[C@@H](CN(C)C(=O)Nc2ccc(C(F)(F)F)cc2)Oc2c(NS(=O)(=O)c3ccc(Cl)cc3)cccc2C1=O	inactive
C[C@H](CO)N1C[C@H](C)[C@H](CN(C)S(=O)(=O)c2ccc(F)cc2)Oc2ncc(C#Cc3ccc(F)cc3)cc2C1=O	active
C[C@H]1CN([C@@H](C)CO)C(=O)c2cccc(NC(=O)c3nc4ccccc4s3)c2O[C@@H]1CN(C)Cc1ccc(Oc2ccccc2)cc1	inactive
C[C@H]1CN([C@@H](C)CO)S(=O)(=O)c2ccc(C#CCN(C)C)cc2O[C@H]1CN(C)C(=O)c1ccccc1F	inactive
C[C@@H]1CN([C@@H](C)CO)C(=O)c2cc(NS(=O)(=O)c3cn(C)cn3)ccc2O[C@@H]1CN(C)C(=O)NC1CCCCC1	inactive
C[C@@H]1CN([C@H](C)CO)C(=O)Cc2cc(NC(=O)Nc3ccc(C(F)(F)F)cc3)ccc2O[C@H]1CN(C)Cc1ccncc1	inactive
Cc1cc2cc3c(C)cc(=O)oc3c(C)c2o1	inactive
COc1ccc(NC(=O)N(C)C[C@@H]2OCCCC[C@@H](C)Oc3ccc(NC(=O)Nc4cccc5ccccc45)cc3C(=O)N([C@H](C)CO)C[C@@H]2C)cc1	inactive
Cc1noc(C)c1S(=O)(=O)N(C)C[C@H]1Oc2ccc(NC(=O)c3ccncc3)cc2C(=O)N([C@H](C)CO)C[C@@H]1C	inactive
